Here are results for 18 compounds from the supplement of paper PMC10646978.

Molecules are shown by their SMILES. ± gives the standard deviation.

The test system of this assay is RAW-Dual (murine macrophage reporter line). The assay is described as follows: NF-kB reporter (SEAP) activity fold change vs agonist alone; higher = enhanced NF-kB activity. To be noted: modulator concentration 10 µM; agonist: CpG ODN 1826 0.5 ug/mL. Summed up: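 RAW-Dual murine macrophage reporter cells were plated at 50 000 per well in 384-well plates, pin-transferred compound to 10 μM final, and pre-incubated for 1 hour at 37 °C before a PRR agonist was added and the cells incubated overnight. NF-κB activity was read from supernatant SEAP with QUANTI-Blue at 620 nm absorbance, and IRF activity from Lucia luciferase with QUANTI-Luc by luminescence. Each signal was expressed as fold change by dividing by the mean agonist-only control on the same plate. Two replicate plates were averaged, with errors obtained by propagation.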
With `Cc1ccc(F)c(NC(=O)Nc2ccc(-c3cccc4[nH]nc(N)c34)cc2)c1`, the NF-kB reporter came to 0.692 ± 0.1.
Under `CCN(CC)C(=O)N1CCN(C)CC1.O=C(O)CC(O)(CC(=O)O)C(=O)O` stands 1.04 ± 0.19.
In the case of `O=S(=O)(Nc1ccnc2ccccc12)c1ccccc1`, the NF-kB reporter worked out at 0.928 ± 0.075.
For `CC(C)C(=O)c1c(C(C)C)nn2ccccc12`, the NF-kB reporter stood at 1.59 ± 0.12.
The same measure for `CCC1OC(=O)C(C)C(OC2CC(C)(OC)C(O)C(C)O2)C(C)C(OC2OC(C)CC(N(C)C)C2O)C(C)(O)CC(C)CN(C)C(C)C(O)C1(C)O` (stereo not drawn): 0.593 ± 0.046; for `O=C(Nc1ccc(NS(=O)(=O)c2ccccc2)cc1)c1ccco1`: 1.12 ± 0.14; for `O=C(CSC1CC(=O)N(c2ccc(C(=O)O)cc2)C1=O)Nc1ccc(F)cc1` (stereo not drawn): 0.998 ± 0.081.
`CC1ON(c2ccc(Cl)c(Cl)c2)C(=O)NC1=O` (stereo not drawn): the NF-kB reporter was 1.02 ± 0.13.
Consider `CCN(CC)c1ccc(C=NNc2cc(N3CCOCC3)nc(N3CCOCC3)n2)cc1`, for which the NF-kB reporter came out at 0.894 ± 0.096.
Regarding `COC(CNS(=O)(=O)c1ccccc1Br)c1ccc(C)s1` (stereo not drawn), the NF-kB reporter turned out to be 1.04 ± 0.1.
The same measure for `CN(C)CC/C=C1\c2ccccc2COc2ccccc21.Cl`: 0.888 ± 0.038.
For `O=c1cccnn1CC1CN(c2ncc(Br)cn2)C1`, the NF-kB reporter is 1.04 ± 0.32.
In the case of `CCOC(=O)C1=C(C)NC(C)=C(C(=O)OCC)C1c1ccc(F)cc1`, the NF-kB reporter was 0.796 ± 0.067.
Under `C#CCCCCCCCCCCCC(O)CC(O)COC(C)=O` (stereo not drawn) stands 1.1 ± 0.34.
In the case of `O=C(O)c1nn(-c2ccccc2)c(=O)c2ccccc12`, the NF-kB reporter was 1.12 ± 0.13.
Take `Cc1nnc(C(=O)NC(C)(C)c2nc(C(=O)NCc3ccc(F)cc3)c(O)c(=O)n2C)o1`: the NF-kB reporter was found to be 1.08 ± 0.19.
Under `OC(Cn1cncn1)(Cn1cncn1)c1ccc(F)cc1F` stands 0.875 ± 0.072; under `Cn1c(=O)[nH]c2nnc(-c3cccnc3)nc2c1=O`, 1.09 ± 0.2.
